Compound activity deposited in PubChem by National Center for Advancing Translational Sciences (NCATS).
RECQ1 inh-1 = qHTS Assay for Inhibitors of RecQ-Like Dna Helicase 1 (RECQ1) | RECQ1 DNA unwinding, red fluorescence kinetic read | ATP-dependent DNA helicase Q1 (Homo sapiens), P46063 | Potency, µM (titrated, usually from 57.3 µM), inactives show at the top dose activity, negative = inhibition, usual class: inhibitors | 240,000 tested, 0.54% active | AID 2549, 2010;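 also: plate controls were vehicle for no effect and no enzyme for full effect; nearly all actives have a fitted effect of over 30% in size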
Target sequence (P46063 whole entry, looked up): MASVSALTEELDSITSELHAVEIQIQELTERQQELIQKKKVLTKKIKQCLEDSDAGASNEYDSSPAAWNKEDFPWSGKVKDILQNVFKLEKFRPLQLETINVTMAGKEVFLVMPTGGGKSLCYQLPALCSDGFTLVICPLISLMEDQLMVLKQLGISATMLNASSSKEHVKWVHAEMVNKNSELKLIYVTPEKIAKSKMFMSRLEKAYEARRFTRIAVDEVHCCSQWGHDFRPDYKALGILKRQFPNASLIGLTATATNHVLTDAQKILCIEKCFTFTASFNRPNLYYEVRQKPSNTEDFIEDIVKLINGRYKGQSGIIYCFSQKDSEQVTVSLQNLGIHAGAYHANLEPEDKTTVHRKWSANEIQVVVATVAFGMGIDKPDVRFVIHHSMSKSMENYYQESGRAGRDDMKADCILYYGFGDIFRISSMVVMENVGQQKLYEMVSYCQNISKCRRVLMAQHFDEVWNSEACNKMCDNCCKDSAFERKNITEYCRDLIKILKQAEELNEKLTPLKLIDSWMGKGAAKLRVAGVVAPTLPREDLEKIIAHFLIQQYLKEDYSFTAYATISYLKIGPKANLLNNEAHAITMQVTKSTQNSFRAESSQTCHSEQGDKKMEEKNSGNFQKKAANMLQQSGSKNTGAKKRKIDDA
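RECQ1T1 50 nM; forked duplex (20 bp + 30-nt ss tails) 200 nM, ATP 2 mM final; pH 8.0, 2 mM MgCl2, 2.5 ug/ml poly(dI-dC); 15 min compound preincubation; discontinuous kinetic read over 2 h at RT.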
TexasRed fluor = Total Fluorescence Counterscreen for Inhibitors of the Interaction of Thyroid Hormone Receptor and Steroid Receptor Coregulator 2 | AID 1479, 2009 | 280,000 tested, 0.29% active | TRb/SRC2 Texas Red total fluorescence interference | Potency, µM (doses to about 106 µM), inactives show at the highest dose fluorescence change, negative = quenching; active = well fitted curve in either direction with a large enough effect; inconclusive = small, poorly fitted or top-dose-only effect
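Human TRβ ligand-binding domain (0.6 uM) and Texas Red SRC2 peptide (20 nM) in Tris buffer with 1 uM T3 and 5% DMSO were incubated with pinned compound for 5 hr at ambient temperature. Total fluorescence was computed as S + 2P (555/632 nm).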
BLM inh = qHTS Assay for Inhibitors of Bloom's syndrome helicase (BLM) | RecQ-like DNA helicase BLM (Homo sapiens), P54132 | recombinant BLM DNA unwinding, fluorescence dequenching | Potency, µM (highest dose often 56.1 µM), for inactives: at the top dose activity change, negative = inhibition, actives largely listed as inhibitors | 350,000 tested, 0.2% active | AID 2528, 2010;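 also: plate controls were vehicle for no effect and no enzyme for full effect; nearly all actives have a fitted effect of over 35% in size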
TRb-SRC2 inh = qHTS for Inhibitors of the Interaction of Thyroid Hormone Receptor and Steroid Receptor Coregulator 2; Thyroid hormone receptor beta (Homo sapiens), P10828; TRbeta-SRC2 peptide binding, fluorescence polarization; receptor liganded with 1 µM T3; Potency, µM (top dose mostly 106 µM), for inactives: at the top dose activity change, negative = inhibition, most hits filed as inhibitors; 280,000 tested, 0.065% active; AID 1469, 2008;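 also: plate controls were bound peptide for no effect and peptide without receptor for full effect; nearly all actives have a fitted effect of over 50% in size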
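Human TRb LBD (0.6 uM) plus Texas Red-labeled SRC2 peptide (20 nM), 1uM T3, 5% DMSO, 5 hr at ambient temperature. Decreased polarization (555/632 nm) flags inhibition; data normalized to free and bound peptide controls.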
WRN inhibitor = qHTS for Inhibitors of WRN Helicase; WRN helicase unwinding, fluorescent forked duplex, kinetic; Potency, µM (doses to about 114 µM), for the others: top-dose activity change, negative = inhibition, usual class: inhibitors; 360,000 tested, 0.46% active; AID 651768, 2012; also: nearly all actives have a fitted effect of over 55% in size
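Kinetic fluorescence helicase assay: unwinding of a quenched forked DNA duplex (100 nM final) with 2 mM ATP final raises red fluorescence (525/598 nm). Compounds sat 15 min at room temperature with 20 nM WRN beforehand.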
APE1 inh = qHTS Assay for Inhibitors of the Human Apurinic/apyrimidinic Endonuclease 1 (APE1) | recombinant APE1, TAMRA/BHQ-2 abasic DNA cleavage fluorescence | Potency, µM (series often up to 65.8 µM), for inactives: at the top dose activity change, negative = inhibition, actives largely listed as inhibitors | 350,000 tested, 0.35% active;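 also: plate controls were vehicle for no effect and reference inhibitor for full effect; nearly all actives have a fitted effect of over 55% in size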
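Step 1: APE1 (0.75 nM) with compound, 15 min RT. Step 2: add 50 nM fluorophore/quencher THF duplex. Step 3: three fluorescence reads 60 s apart (525/598 nm); read 3 minus read 1 = reaction progress.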
RECQ1 inh conf = Confirmation qHTS Assay for Inhibitors of RecQ-Like Dna Helicase 1 (RECQ1); shares compounds with RECQ1 inh-1; RECQ1 helicase DNA unwinding, fluorescence; Potency, µM (titrated, usually from 229 µM), inactives show top-dose activity change, negative = inhibition, hits mostly inhibitors; 610 tested, 28% active; AID 2708, 2010; also: nearly all actives have a fitted effect of over 45% in size
RECQ1 ADP FP = Counterscreen for RECQ1 Inhibitors: ADP Fluorescence Polarization Displacement Assay; shares compounds with RECQ1 inh-1; ADP fluorescence polarization displacement counterscreen; Potency, µM (titrated, usually from 228 µM), without a hit: top-dose activity change, negative = inhibition, actives largely listed as inhibitors; 530 tested, 27% active; AID 2711, 2010; also: nearly all actives have a fitted effect of over 45% in size
RECQ1 inh-2 = Confirmation qHTS Assay for Inhibitors of RecQ-Like Dna Helicase 1 (RECQ1) - Round 2 Cherry Picks | 1,100 tested, 15% active | Potency, µM (titrated, usually from 119 µM), inactives show at the top dose activity, negative = inhibition, usual class: inhibitors | recombinant RECQ1 DNA unwinding, red fluorescence | shares compounds with RECQ1 inh-1; also: nearly all actives have a fitted effect of over 50% in size
An asterisk follows results filed as active; i = inactive; ? = inconclusive; · = no result given; [ ] = another dose, or the depositor's remark. Shown are actives, neighbours in structure and some others; about 0.91% of the full set was active somewhere. Unless noted, calls follow the shape of the dose curve; as a rule, active = well fitted curve in the direction sought with a large enough effect; inconclusive = small, poorly fitted or top-dose-only effect, or another doubt; inactive = no such curve, though single readings can be large; an effect the other way counts as inactive or inconclusive. Unless noted, % is scaled to controls: 0 for no effect and ±100 for the full control effect; potency is read from the fitted curve at half-maximal effect.

SMILES | RECQ1 inh-1 | TexasRed fluor | BLM inh | TRb-SRC2 inh | WRN inhibitor | APE1 inh | others
N#Cc1c(-c2ccc3ccccc3c2)no[n+]1[O-] | · | · | · | · | · | -7.8%
Cc1ccc(C(C)C)c(OCCSc2nc(-c3ccccc3F)nc3cc(=O)[nH]n23)c1 | · | -2.5% | -11.4% | 5.5% | · | ·
CCOC(=O)C1(CC2CC2)CCN(Cc2cn[nH]c2-c2ccccc2)CC1 | -5.7% | 1.1% | -1.7% | 5.9% | 0.4% | 2.2%
COc1cc(C=O)ccc1Oc1ccc(S(=O)(=O)N2CCOCC2)cc1[N+](=O)[O-] | · | · | · | · | -28.3% | 28.4%
Cn1c(Cn2nnc3ccccc32)nnc1SCC(=O)N1c2ccccc2Sc2ccccc21 | i | -11.9% | -5.2% | -5.5% | -11.8% | ? | RECQ1 inh conf=-3.6%;RECQ1 ADP FP=24.9%
O=[N+]([O-])c1ccc(Nc2ccccc2)c2nonc12 | · | · | -13.8% | · | -11.6% | 14.7%
CCN1/C(=C/c2ccc3ccccc3[n+]2CC)C=Cc2ccccc21 | ? | -1.5% | -9.2% | 11.8% | 44.7µM* | -3.8% | RECQ1 inh-2=50.1µM*
O=C(CCN1C(=O)/C(=C/c2ccccc2F)SC1=S)NCCCN1CCOCC1 | · | · | 3.1% | · | -10.5% | -5.5%
CCOC(=O)C1(CC2CC2)CCN(S(=O)(=O)/C=C/c2ccccc2)CC1 | ? | -1.6% | -4.9% | 0.4% | -6.6% | 6.1% | RECQ1 inh-2=-16.8%
OCCOCCOCCOCCO | · | -2.2%[201 µM] | · | 1.5%[201 µM] | · | ·
Nc1ncnc2c1ncn2COC(CO)CO | · | · | · | · | · | · | RECQ1 inh conf=-6.1%[69.1 µM]
COc1cccc(-c2nnc(SC(C(=O)c3c[nH]c4ccccc34)c3ccccc3)n2C)c1 (stereo unspecified) | -7.4% | 0.7% | -4.1% | 0.8% | 2.7% | -5.9% | RECQ1 inh conf=2.1%;RECQ1 ADP FP=14.6%
CSCC[C@H](NC(=O)[C@H](Cc1c[nH]c2ccccc12)NC(=O)CNC(=O)[C@H](Cc1ccc(O)cc1)NC(=O)[C@H](C)NC(=O)[C@H](CCC(=O)O)NC(=O)[C@H](CCC(=O)O)NC(=O)[C@H](CCC(=O)O)NC(=O)[C@H](CCC(=O)O)NC(=O)[C@H](CCC(=O)O)NC(=O)[C@H](CC(C)C)NC(=O)[C@H](Cc1c[nH]c2ccccc12)NC(=O)[C@@H]1CCCN1C(=O)CNC(=O)[C@@H]1CCC(=O)N1)C(=O)N[C@@H](CC(=O)O)C(=O)N[C@@H](Cc1ccccc1)C(=O)NCC(=O)O | -3.5% | 2.1% | -4.2% | 1.7% | · | 2.4%
COc1ccc(NC(=O)CSc2nc(N)c3cc4c(nc3n2)CCCC4)cc1 | -13.1% | 0.8% | -3.6% | 2.9% | -16.4% | -3.8%
CCCSC1=N/C(=C\c2ccsc2)C(=O)S1 | i | 0.6% | -4.3% | -13.7% | 2.2% | -4.3%
N#CC1=C(N)OC2=C(CC/C2=C\c2ccccc2Cl)C1c1ccccc1Cl (stereo unspecified) | -7.5% | -9.6% | -5.2% | 8.7% | 4.8% | -5.5%
Cn1c(CO)cnc1S(=O)(=O)Cc1c(Cl)cccc1Cl | · | · | -1.5% | · | -0.8% | 38.5%
